“And” between values parts separate entries of the source, which are not always exact repeats. Equal values may be shown once. This is part of a sample that, as a whole, favours compounds with a hit. Of some 79,000 tested, about 15% had one in any assay. Rule as the data show it: active = growth inhibition above about 70%; inactive = the rest.
Tests used:
[1] = NCI Yeast Anticancer Drug Screen. Data for the rad50 strain (AID 155);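 also: 0% = growth of vehicle-only cultures of the same strain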; settings: S. cerevisiae rad50 strain growth inhibition; at 50.0 µM; hits give high values
How it was run: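 Genetically altered yeast (DNA repair pathway); compound treatment; growth inhibition vs vehicle ctrl.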

[2] = NCI Yeast Anticancer Drug Screen. Data for the mec2-1 strain (AID 157); settings: S. cerevisiae mec2-1 strain, at 50.0 µM, hits give high values
How it was run: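 Growth inhibition is read against vehicle-treated controls after compound exposure of the mec2-1 yeast strain, which is defective in DNA damage repair or cell cycle control.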

[3] = NCI Yeast Anticancer Drug Screen. Data for the sgs1 mgt1 strain (AID 161);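 also: 0% = growth of cultures given vehicle only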; settings: S. cerevisiae sgs1 mgt1 strain, at 50.0 µM, hits give high values
How it was run: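 Yeast cells carrying a defined DNA-repair defect were exposed to test compounds. Growth inhibition was measured relative to vehicle-treated controls.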

[4] = NCI Yeast Anticancer Drug Screen. Data for the cln2 rad14 strain (AID 165);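 also: 0% = growth equal to vehicle treated cultures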; settings: S. cerevisiae cln2 rad14 strain, at 50.0 µM, hits give high values
How it was run: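 Growth inhibition, relative to vehicle-treated controls, is the read-out. The test organism is a yeast strain with defined genetic alterations, cln2 rad14.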

[5] = NCI Yeast Anticancer Drug Screen. Data for the bub3 strain (AID 167); settings: S. cerevisiae bub3 mutant strain, at 50.0 µM, hits give high values
How it was run: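 Yeast carrying a defined mutation is treated with each compound, and growth is compared with that of vehicle-exposed cells to give inhibition.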

[6] = NCI Yeast Anticancer Drug Screen. Data for the mlh1 rad18 strain (AID 175); settings: S. cerevisiae mlh1 rad18 strain growth inhibition; at 50.0 µM; hits give high values
How it was run: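 Cells of a genetically altered yeast strain, deficient in DNA damage repair, were treated with compound. Their growth was then compared with that of vehicle-treated cultures to give inhibition.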

Measured: growth inhibition

CCOC(=O)C1OC(C2(C)OC3(OC4(C=CC3O)OC(C(C)C(=O)C(C)C(O)C(C)CC(C)c3c(Cl)cc(C)c(O)c3C(=O)O)C(C)CC4C)C(C)C2OC)CC1O (stereo unspecified)
inactive: [1] -12.7% | [2] -27% | [3] -6.95% | [4] 22.9% | [5] 5.9% | [6] 5.75%

CCCCC(Br)C(=O)OCC (stereo unspecified)
inactive: [1] 26.1% | [2] 6.55% | [3] -26.5% | [4] -11.6% | [5] 10.9% | [6] 11.8%

CC(=O)c1ccc(-c2ccccc2)cc1
inactive: [1] -5.3% | [2] 2.6% | [3] 8.45% | [4] 11.9% | [5] 3.6% | [6] 18.1%

CC(NC1=NCCO1)c1cccs1 (stereo unspecified)
inactive: [1] 12.2% | [2] -2.15% | [3] -20.1% | [4] 25.9% | [5] 15.7% | [6] -12.9%

CCCCC(CC)C(O)P(=O)(OCC)OCC (stereo unspecified)
inactive: [1] -0.55% | [2] 19% | [3] -2.3% | [4] -21.9% | [5] 23.7% | [6] 9.9%

CC(C)N(C#N)C(C)C
inactive: [1] 16.6% | [2] -0.75% | [3] 1.85% | [4] 9.6% | [5] 0.25% | [6] 6.25%

CN1C(=O)N(C)C(O)C(Cl)(Br)C1=O (stereo unspecified)
inactive: [1] -0.5% | [2] 2.5% | [3] 7.3% | [4] 26.2% | [5] 5.9% | [6] 12.7%

NC(=O)c1cc([N+](=O)[O-])cc([N+](=O)[O-])c1
inactive: [1] 1.35% | [2] -16.2% | [3] 9.1% | [4] 0% | [5] 3.35% | [6] 14.8%

COc1ccc2c3c1O[C@H]1C(Br)C=C[C@H]4[C@@H](C2)N(C)CC[C@]314 (stereo partly specified)
inactive: [1] -11.8% | [2] -15.8% | [3] 7.15% | [4] -22.6% | [5] 29.2% | [6] 8.35%

Cc1ccc(S(=O)(=O)F)cc1
inactive: [1] 10.4% | [2] -8.7% | [3] 2.1% | [4] -14.7% | [5] -1.3% | [6] 9.5%

Cc1cc(Cl)nc(N)n1
inactive: [1] -5.3% | [2] 4.55% | [3] -5.4% | [4] -13.9% | [5] 10.1% | [6] -21.4%

Cc1ccccc1-n1c(CCl)nc2ccc(Br)cc2c1=O
inactive: [1] 18.4% | [2] 2.6% | [3] 12.6% | [4] 6.05% | [5] 1.35% | [6] 27.1%

CN1Cc2cc3cc4c(cc3nc2N(C)C1)OCCO4
inactive: [1] 1.5% | [2] 12.2% | [3] -1.5% | [4] 11.4% | [5] 8.9% | [6] 15.1%

OCC(O)C(O)CO (stereo unspecified)
inactive: [1] 6.7% and 6.95% | [2] -0.55% and 8.95% | [3] 3.55% and 0.4% | [4] -61.8% and 20.8% | [5] 12.1% and 24.6% | [6] -1.05% and 0.1%

CCOP(=S)(N/N=C/c1ccc(C)s1)OCC
inactive: [1] -19.3% | [2] -27.2% | [3] 5.45% | [4] -12.3% | [5] 7.65% | [6] -30.8%

CCN(CC)C(=S)SCc1ccccc1OC(=O)NC
inactive: [1] -4.35% | [2] -8.6% | [3] 7.2% | [4] -43.5% | [5] 33.1% | [6] -5.95%

COc1ccc(NC(=O)C(=O)C(CC2C(=O)NC(=S)NC2=O)C(=O)c2ccc3ccccc3c2)c([N+](=O)[O-])c1 (stereo unspecified)
inactive: [1] -10.7% | [2] 1.35% | [3] 13.1% | [4] -30.1% | [5] 31.2% | [6] 3.5%

O=c1[nH]cc(CCl)c(=O)[nH]1
inactive: [1] 3.2% | [2] -17.2% | [3] 6.3% | [4] 25.9% | [5] 4.85% | [6] -0.15%

CCCCCCCC(=O)O.[Pb]
inactive: [1] 3.55% | [2] 5.55% | [3] 3% | [4] 13.9% | [5] -6% | [6] 14.8%

[Se]=P(N1CCCCC1)(N1CCCCC1)N1CCCCC1
inactive: [1] 21.6% | [2] 2.75% | [3] 6.4% | [4] 6.55% | [5] 11.4% | [6] 10.2%

COc1cccc(C(O)CN(C)C)c1OC (stereo unspecified)
inactive: [1] 7.05% | [2] -6.65% | [3] 11.2% | [4] 30.2% | [5] -9.85% | [6] 9.95%

From PubChem BioAssay (NCI)
